# Screening data: PubChem, Broad Institute
# miR122 inh: inhibitors of miR-122 in Huh7 cells. activation (reporter increase), % at 12.5 µM. Huh7 miR-122 Renilla luciferase sensor, 48 h; neutral wells = 0, positive control = 100. 340,000 tested, 0.3% active;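 active = mean replicate activation score at least 90 and every replicate individually at or above 90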;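 note: higher luciferase means less miR-122 activity so hits act as miR-122 inhibitors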
# PglD inh: PglD (C. jejuni) enzyme inhibition; purified PglD enzyme, DTNB colorimetric CoA detection; inhibition, % at 12.5 µM; 360,000 tested, 0.098% active; in the data active = inhibition above about 16%, passing the limit was not always enough
# NSD2 inh: blocks human histone methyltransferase NSD2; 310,000 tested, 0.54% active; AID 743445; NSD2 peptide methylation, AlphaScreen, 120 min; inhibition, % at 12.5 µM; O96028; in the data active = inhibition above about 50%
# C2C12 statin: protects C2C12 myotubes from simvastatin toxicity. ATP luminescence, 48 h; scaled: DMSO 0, geranylgeraniol control 100. 330,000 tested, 0.78% active. rescue of ATP level, % at 7.49 µM. AID 602340;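 active = mean ATP rescue above about 67%, or every replicate alone reaching that limit, limit read from the data, passing the limit was not always enough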;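 note: myotubes were challenged with 10 µM simvastatin during compound exposure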
# * marks the source's active call; other numbers are inactive results; ? = inconclusive; . = no result given; [ ] = dose if it differs, or a comment. Sampled rows, rich in hits. Any-hit rate of the full collection: about 1.2%.
SMILES,miR122 inh,PglD inh,NSD2 inh,C2C12 statin
C=C(C)COC(=O)c1ccccc1C(=O)OCC1(C)CO1 (configuration not stated),-8,-2,1,98*
Cc1ccc(S(=O)(=O)Nc2ccc3ccccc3c2)cc1,118*,-1,-2,0
O=C(Cn1c(=O)n(CC2CCCO2)c(=O)c2ccccc21)c1ccc(Cl)c(Cl)c1 (configuration not stated),6,-3,-3,80*
Cc1ccc(C)c(CSc2nnc(-c3cccnc3)o2)c1,356*,-1,-1,3
O=C(c1ccccc1)N1CC[C@@H]2[C@H]1c1cc(C#Cc3cccnc3)ccc1N[C@@H]2CO,4[16.7 µM],2,.,5
COCC(=O)N(C)C[C@@H]1Oc2cc(-c3cccnc3)ccc2S(=O)(=O)N([C@@H](C)CO)C[C@H]1C,-8[16.7 µM],1,.,7
C[C@H]1CCCCO[C@H](CN(C)C(=O)Nc2cccc3ccccc23)[C@@H](C)CN([C@@H](C)CO)C(=O)c2cc(NC(=O)Nc3ccc4c(c3)OCO4)ccc2O1,-5[16.7 µM],-5,.,66*
C[C@H](CO)N1C[C@H](C)[C@H](CN(C)Cc2cncnc2)Oc2cc(-c3ccncc3)ccc2S1(=O)=O,-3[16.7 µM],-3,.,.
CCOc1ccc(N(CC(=O)NCc2ccc3c(c2)OCO3)C(=O)c2csnn2)cc1,-10,-1,-1,14
O=C(Nc1ccccc1F)N1CCCCN2[C@@H](CO)[C@H](c3ccc(C#Cc4ccccc4)cc3)[C@@H]2C1,0[16.7 µM],0,.,.
C[C@@H]1CN([C@H](C)CO)C(=O)Cc2cc(NS(=O)(=O)c3ccc(F)cc3)ccc2O[C@H]1CN(C)S(=O)(=O)c1ccccc1,-1[16.7 µM],-3,.,14
C[C@@H](NC(=O)C[C@H]1C[C@@H]2c3cc(NC(=O)NC4CCCC4)ccc3O[C@@H]2[C@@H](CO)O1)c1ccccc1,3[16.7 µM],1,.,-11
CC1CCN(c2ncnc3c2cnn3Cc2ccc(Cl)cc2)CC1,0,0,-1,172*
O=C(/C=C/c1ccc(O)c(O)c1)c1ccccc1O,-13,-11,62*,.
CCCNC(=O)C[C@@H]1CC[C@@H]2[C@H](COC[C@@H](O)CN2C(=O)Nc2c(C)noc2C)O1,2[16.7 µM],14,.,5
C[C@@H]1CN([C@@H](C)CO)C(=O)c2cc(NS(=O)(=O)c3cccs3)ccc2O[C@@H]1CN(C)Cc1ccncc1,-7[16.7 µM],-1,.,35
CN1[C@@H]2c3ccc(-c4ccc(F)cc4)c(=O)n3C[C@H]1[C@H](CO)[C@H]2C(=O)Nc1nccs1,-3[16.7 µM],0,.,8
O=C(COC(=O)c1n[nH]c2ccccc12)NC(=O)NCc1ccco1,-1,-10,6,73*
C[C@H]1CN([C@@H](C)CO)C(=O)Cc2cc(NC(=O)CCCCCC(=O)Nc3ccccc3N)ccc2O[C@H]1CN(C)Cc1ccccc1,7[16.7 µM],2,.,73*
C/C=C/c1ccc2c(c1)O[C@H](CN(C)C)[C@@H](C)CN([C@H](C)CO)S2(=O)=O,8[16.7 µM],-3,.,-1
CC1(Cc2ccc3c(c2)OCO3)C(=O)Nc2c(Cl)ccc(Cl)c21 (configuration not stated),-5,4,-1,88*
CCOC(=O)CSc1nnc(-c2cc(OC)c(OC)c(OC)c2)o1,.,.,0,.
C=CCN=C1NN=C(c2ccc3c(c2)OCCO3)CS1,154*,4,1,1
CN1CCN(CC(=O)n2c3c(c4ccccc42)CCCC3)CC1,2,.,7,0
C/C(=C\C(=O)C(F)(F)F)Nc1cc(C)cc(C)c1,-5,-2,-3,139*
SMILES,miR122 inh,PglD inh,NSD2 inh,C2C12 statin
O=C(O)CCCC(=O)Nc1ccccc1Br,-4,-1,0,71*
C[C@H](CO)N1C[C@H](C)[C@H](CN(C)S(=O)(=O)c2ccc(C#N)cc2)Oc2ncc(-c3cc4ccccc4o3)cc2C1=O,-1[16.7 µM],-1,.,95*
CC(Oc1ccc(Cl)cc1Cl)C(=O)N(Cc1ccco1)C1CCS(=O)(=O)C1 (configuration not stated),-1,4,1,115*
Cc1noc(C)c1S(=O)(=O)Nc1ccc2c(c1)C(=O)N([C@@H](C)CO)C[C@@H](C)[C@@H](CN(C)S(=O)(=O)c1ccc(Cl)cc1)OCCCC[C@H](C)O2,-1[16.7 µM],-1,.,140*
CCOc1ccc(NC(=S)NC(=O)/C=C/c2ccco2)cc1,2,5,-2,-54
C[C@H]1CN([C@@H](C)CO)C(=O)Cc2cc(NC(=O)C3CC3)ccc2O[C@@H]1CN(C)CC1CCCCC1,-6[16.7 µM],6,.,14
Cc1nnc(NC(=O)C2CCCN(S(=O)(=O)Cc3ccccc3)C2)s1 (configuration not stated),-6,2,-2,120*
Cc1cc(C(=O)Nc2cccc3c2O[C@H](CN(C)C(=O)Nc2c(C)noc2C)[C@@H](C)CN([C@@H](C)CO)C3=O)n(C)n1,-1[16.7 µM],-4,.,35
COc1ccccc1N1CCN(C(=O)c2ccc(Cn3c(=O)[nH]c4ccsc4c3=O)cc2)CC1,118*,5,3,.
CCOC(=O)C(Cc1ccccc1)C(=O)Nc1nccs1 (configuration not stated),-5,0,-2,99*
CO[C@H]1CC[C@H]2CCOc3c(C#N)cccc3C(=O)N(C)[C@H](C)C(=O)N(C)C[C@@H]1O2,.,-2,.,6
COC(=O)C[C@H]1CC[C@@H]2[C@@H](COc3ccc(NC(=O)c4cccc(OC)c4)cc3C(=O)N2C)O1,1[16.7 µM],1,.,6
CCC(=O)N1[C@H](CO)[C@@H](c2ccc(-c3cccc(F)c3)cc2)[C@H]1CNC(C)=O,14[16.7 µM],2,.,-10
COC(=O)c1c(NC(=O)c2ccccc2)sc(Cc2ccccc2)c1C,9,4,1,-1
COc1ccc(NC(=O)Nc2cccc3c2O[C@@H](CN(C)C(=O)Nc2cccc4ccccc24)[C@H](C)CN([C@@H](C)CO)C3=O)cc1,4[16.7 µM],3,.,?
COC(=O)c1ccccc1COn1c(=O)c(C)[n+]([O-])c2ccccc21,1,-7,0,105*
COc1ccc(OC)c(S(=O)(=O)N2CCC(C(=O)Nc3ccccc3)CC2)c1,-4,-3,-1,91*
COc1ccc(S(=O)(=O)N(C)C[C@@H]2OCCCC[C@H](C)Oc3ccc(NS(=O)(=O)c4ccc(C)cc4)cc3C(=O)N([C@H](C)CO)C[C@@H]2C)cc1,-1[16.7 µM],3,.,27
CCC(=O)Nc1c(C#N)c2nc3ccccc3nc2n1C1CCCCC1,.,.,0,.
C[C@H]1CN([C@@H](C)CO)C(=O)c2cc(NS(=O)(=O)c3ccc(Cl)cc3)ccc2O[C@H]1CN(C)Cc1ccc(Cl)c(Cl)c1,-9[16.7 µM],2,.,64
CCOc1ccc(N2C(=O)CSC23CCCCC3)cc1,2,0,15,96*
CCOC(=O)[C@H]1[C@H]2COc3ccc(Cl)cc3[C@@H]2N2C(=O)c3ccccc3NC(=O)[C@@]12C,-8,1,.,135*
O=C(O)COn1c(-c2ccccc2)nc2ccc([N+](=O)[O-])cc21,0,2,3,105*
Cc1ccc(-c2cnc(C3CC3)o2)cc1S(=O)(=O)Nc1ccccc1,334*,-4,-1,-37
